The source of these data is PubChem BioAssay (EPA / NIEHS).

Results filed as inconclusive are left out. Active and inactive are the calls of the source. How the source made its calls, unless noted: active means hit-call score of the fitted dose curve at least 0.9, where 1 is the maximum; inactive means score below 0.9.

Assay [1] in a line: CCTE_Padilla_ZF_Score.General: CCTE's 144 Hour Post-fertilization zebrafish Assay Score for General Malformation, Padilla Lab (AID 2284411). In short, it runs like this: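 Malformation, death and hatching were scored at 6 dpf by two blinded observers under a stereo microscope. Embryos were dosed singly from 6-8 hpf in sealed plates of 10% Hanks' at 26C and rinsed on 5 dpf; DMSO baseline.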

Assay [2] in a line: CCTE_Padilla_ZF_Score.Tail: CCTE's 144 Hour Post-fertilization zebrafish Assay Score for Tail Malformation, Padilla Lab (AID 2284414). The method, boiled down:
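Tail malformations were scored at 6 dpf by two blinded assessors under a stereo microscope. Chorionated embryos had been exposed from 6-8 hpf in sealed wells of 10% Hanks' at 26 C, then rinsed free of chemical at 5 dpf.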

The nature of assay [3]: CCTE_Padilla_ZF_Score.Blood_pooling: CCTE's 144 Hour Post-fertilization zebrafish Assay Score for Blood Pooling, Padilla Lab (AID 2284415). The method, boiled down: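 Blood pooling was scored at 6 dpf under a stereo microscope by two blinded assessors, fitted upward against DMSO. Single embryos were dosed at 6–8 hpf in 10% Hanks', kept sealed at 26C (14:10 h cycle) and rinsed at 5 dpf.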

A short description of assay [4]: CCTE_Padilla_ZF_Score.Any: CCTE's 144 Hour Post-fertilization zebrafish Assay Score for Any Mortality or Malformation, Padilla Lab (AID 2284416). The method, boiled down: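 Wild-type zebrafish embryos with chorions, one per well in 10% Hanks' from 6–8 hpf, dosed in sealed plates at 26 C, 14:10 h light:dark; rinsed at 5 dpf; blinded scoring at 6 dpf for death or malformation, versus DMSO.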

In assay [5] the test system is SRY-box transcription factor 17 (SOX17) Protein Expression, Deisenroth Lab, SOX17 (gene 64321). The assay can be described thus: CCTE_Deisenroth_DEVTOX-GLR_Endo_SOX17: CCTE's DevTox GLR-Endo Assay Evaluation of SRY-box transcription factor 17 (SOX17) Protein Expression, Deisenroth Lab (AID 2284413). The method, boiled down:
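Human RUES2-GLR cells carrying an inducible fluorescent reporter are differentiated in defined media for 48 h and dosed twice, 24 h apart. After fixation and nuclear staining, imaging yields SOX17+ cell percentage relative to 0.2% DMSO-treated differentiated cells.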

In assay [6] the test system is Brachyury (BRA) Protein Expression, TBXT (gene 6862). Briefly: CCTE_Deisenroth_DEVTOX-GLR_Endo_BRA: CCTE's DevTox GLR-Endo Assay Evaluation of Brachyury (BRA) Protein Expression, Deisenroth Lab (AID 2284417). The method, boiled down: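 RUES2-GLR pluripotent cells differentiated 48 h with two chemical exposures 24 h apart, 10-point range 1 nM - 200 uM. Percentage of BRA+ cells per total count by high-content imaging, minus 0.2% DMSO control.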

A short description of assay [7]: CCTE_Deisenroth_DEVTOX-GLR_Endo_CellCount: Viability Assessment in CCTE's DevTox GLR-Endo Assay, Deisenroth Lab (AID 2284420). The method, then:
CCTE_Deisenroth_DEVTOX-GLR_Endo assay is a cell-based, multiplex-readout assay that uses RUES2-GLR, a human pluripotent cell line, with measurements taken at 48 hours after chemical dosing in a 384-well microplateCCTE_Deisenroth_DEVTOX-GLR_Endo_CellCount is 1 of 4 assay components calculated from the CCTE_Deisenroth_DEVTOX-GLR_Endo assay and it measures cell count. Using fluorescent nuclear staining, loss-of-signal activity can be used to understand changes in cell viability with fluorescent microscopy. It is designed to make measurements of nuclei counts as a surrogate for cell number, as detected with optical fluorescence microscopy by Perkin Elmer Harmony nuclei detection algorithm. To generalize the intended target to other relatable targets, this assay component is annotated to the cell cycle intended target family, where the subfamily is cytotoxicity.Data from the assay component CCTE_Deisenroth_DEVTOX-GLR_Endo_CellCount was analyzed as 1 assay endpoint. The endpoint the percent change in cell count relative to the 0.2% DMSO control in the CCTE_Deisenroth_DEVTOX-GLR_Endo assay. Furthermore, this assay endpoint can be referred to as a primary readout, because this assay has produced multiple assay endpoints where this one serves as a measure of cytotoxicity.
All assay protocols are aligned to the DevTox GLR-Endo assay workflow. Cells are seeded into 384-well microplates for 24 hours prior to initiating differentiation in defined media for a total duration of 48 hours. A total of two chemical exposures are administered in 24-hour intervals during the 48-hour differentiation period. At the assay termination point, cells are fixed and stained with a fluorescent dye demarcating the nucleus. High-content imaging is used to acquire brightfield and fluorescent channel images across 5 fields per well. Cell identification and mean biomarker fluorescence intensities are calculated with image analysis software to determine the total cell counts for viability assessment and the biomarker expression frequency for each lineage-dependent assay. A typical experimental design tests a 10-point concentration series (1 nM - 200 uM) for 28 compounds in single technical replicate. Assay plate controls include non-differentiated pluripotent cells (baseline control), lineage-specific differentiated cells (differentiation control), and DMSO solvent exposed differentiated cells (solvent control). Experiments typically comprise a minimum of four experimental replicates (n=4).

For assay [8], the system named is SRY-box transcription factor 17 (SOX17) Protein Expression, Deisenroth Lab, SOX17 (gene 64321). Briefly: CCTE_Deisenroth_DEVTOX-GLR_Pluri_SOX17: CCTE's DevTox GLR-Pluri Assay Evaluation of SRY-box transcription factor 17 (SOX17) Protein Expression, Deisenroth Lab (AID 2284427; active means hit-call score of the fitted dose curve at least 0.9, where 1 is the maximum). In short, it runs like this:
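Human RUES2-GLR pluripotent line; 24 h seeding, 48 h defined-media differentiation, 2 doses q24h, 10 conc 1 nM - 200 uM. Fix, nuclear stain, image 5 fields/well. Endpoint = %SOX17+ minus 0.2% DMSO; n=4.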

For assay [9], the system named is SRY-box transcription factor 2 (SOX2) Protein Expression, Deisenroth Lab, SOX2 (gene 6657). Briefly: CCTE_Deisenroth_DEVTOX-GLR_Pluri_SOX2: CCTE's DevTox GLR-Pluri Assay Evaluation of SRY-box transcription factor 2 (SOX2) Protein Expression, Deisenroth Lab (AID 2284428). The method, boiled down:
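Steps: seed RUES2-GLR cells for 24 h; start 48 h differentiation in defined media; dose test chemicals at 0 and 24 h (1 nM–200 uM); fix, stain nuclei, image; compute SOX2+ percentage against 0.2% DMSO wells.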

The test system is the same in assay [10]. Briefly: CCTE_Deisenroth_DEVTOX-GLR_Endo_SOX2: CCTE's DevTox GLR-Endo Assay Evaluation of SRY-box transcription factor 2 (SOX2) Protein Expression, Deisenroth Lab (AID 2284412; active means hit-call score of the fitted dose curve at least 0.9, where 1 is the maximum). In short, it runs like this: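 Endpoint is percent SOX2-positive cells (SOX2+ count/total cells) minus 0.2% DMSO control, from high-content imaging of fixed, nuclear-stained RUES2-GLR cells. Dosing twice at 24 h intervals over 48 h differentiation, 1 nM–200 uM in 10 points.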

Usually AC50 stands for the concentration at which the activity in the assay is half-maximal. On to `O=C(O)CCC(F)(F)C(F)(F)C(F)(F)C(F)(F)C(F)(F)C(F)(F)F`, for which the molecule was classed as inactive in assay [1], in assay [2] and in assay [3]. Moreover, in assay [4], the half-maximal activity concentration (AC50) is 13.8 µM (active).

In the case of `C=CC(C)(CCC=C(C)C)OC(C)=O` (centres undefined), the molecule was classed as inactive in assay [1].

With `CN(Cc1cnc2nc(N)nc(N)c2n1)c1ccc(C(=O)N[C@@H](CCC(=O)O)C(=O)O)cc1`, the AC50 in [5] was 0.319 µM (active); in [6], 0.329 µM (active); in assay [7], 0.361 µM (active); in [9], 0.0314 µM (active). Besides, the call in assay [8] was inactive.

For `FC1(F)C=CC(F)(F)C1(F)F`, the result in assay [1], in assay [2], in assay [3] and in assay [4] was inactive.

Consider `O=CC(F)(F)C(F)(F)C(F)(F)C(F)F`, for which the outcome in assay [1], in assay [2], in assay [3] and in [4] was inactive.

`FC(OC(F)(F)C(F)(F)C(F)(F)F)C(F)(F)F` (centres undefined): the molecule was called inactive in assay [1], in assay [2], in assay [3] and in assay [4].

Turning to `OCCN1CN(CCO)CN(CCO)C1`, the molecule was called inactive in assay [1].

For `FC(F)(F)C1(F)C(F)(F)C(F)(F)C(F)(F)C1(F)F`, the call in [1], in assay [2], in assay [3] and in assay [4] was inactive.

Turning to `CC(=O)Nc1ccc(O)cc1`, the result in assay [5], in assay [6], in assay [7], in [8] and in assay [9] was inactive.

Regarding `C=CC(F)(F)C(F)(F)C(F)(F)C(F)(F)F`, the call in assay [1], in [2], in assay [3] and in [4] was inactive.

With `CCCCCCCCCCCCCCCCCC[N+](C)(C)Cc1ccccc1`, the outcome in assay [1] was inactive.

For `O=C(OC(=O)C(F)(F)C(F)(F)F)C(F)(F)C(F)(F)F`, the call in assay [1], in assay [2], in assay [3] and in assay [4] was inactive.

With `O=C1c2ccc(O)c(O)c2C(=O)c2c(O)ccc(O)c21`, the outcome in assay [1] was inactive.

For the molecule `COC(=O)C(F)(F)C(F)(F)C(F)(F)C(F)(F)C(F)(F)F`, the molecule was classed as inactive in assay [1], in assay [2], in assay [3] and in [4].

As to `C=CC(=O)OCCC(F)(F)C(F)(F)C(F)(F)C(F)(F)C(F)(F)C(F)(F)C(F)(F)C(F)(F)F`, the molecule was classed as inactive in assay [1], in assay [2], in [3] and in assay [4].

In the case of `O=C1NS(=O)(=O)c2ccccc21`, the molecule was called inactive in assay [5], in assay [6], in assay [7], in [8] and in [9].

Take `CN(C)CCOC(c1ccccc1)c1ccccc1`: the AC50 in assay [10] was 2.01 µM (active); in assay [5] it was 54.7 µM (active); in assay [6], 46.8 µM (active); in assay [7], 61.7 µM (active); in assay [8], 36.2 µM (active); in [9], 83.2 µM (active).

With `O=P(O)(O)CCC(F)(F)C(F)(F)C(F)(F)C(F)(F)C(F)(F)C(F)(F)C(F)(F)C(F)(F)F`, the values for the AC50 in assay [1] and in [4] were 1.78 µM (active) and 2.32 µM (active), respectively. Also, the molecule was called inactive in [2] and in assay [3].

Consider `O=C(O)C(F)(F)OC(F)(F)C(F)(F)OC(F)(F)C(F)(F)OC(F)(F)C(F)(F)C(F)(F)C(F)(F)F`, for which the results for the AC50 in [1] and in assay [4] were 2.18 µM (active) and 2.9 µM (active), respectively. Further, the result in [2] and in assay [3] was inactive.

For the molecule `CCCCc1oc2ccccc2c1C(=O)c1cc(I)c(OCCN(CC)CC)c(I)c1`, the AC50 in [10] is 31 µM (active); in assay [5], 25.6 µM (active); in assay [6] it was 14.2 µM (active); in assay [7], 18.2 µM (active); in assay [8], 21.4 µM (active); in [9], 10.4 µM (active).

On to `O=P(O)(O)CCC(F)(F)C(F)(F)C(F)(F)C(F)(F)C(F)(F)C(F)(F)F`, for which the call in assay [1], in [2] and in assay [3] was inactive. For the same molecule, the AC50 in [4] was 25.6 µM (active).

For `O=C(CC(=O)C(F)(F)C(F)(F)C(F)(F)F)c1cccs1`, the outcome in [1], in assay [2] and in assay [3] was inactive. Besides, in assay [4], the concentration at half-maximal activity (AC50) was 3.55 µM (active).

Turning to `FC(F)=C(F)C(F)(F)C(F)(F)C(F)(F)C(F)F`, the molecule was classed as inactive in [1], in assay [2], in [3] and in assay [4].

Take `OCC(F)(F)C(F)(F)C(F)(F)C(F)(F)C(F)(F)C(F)(F)C(F)(F)C(F)(F)C(F)(F)C(F)(F)C(F)(F)F`: the result in [1], in [2], in assay [3] and in assay [4] was inactive.

`FC(F)(F)C1(F)C(F)(F)C(F)(F)C(F)(F)C(F)(C(F)(F)F)C1(F)F` (centres undefined): the result in assay [1], in assay [2], in assay [3] and in assay [4] was inactive.

On to `O=CC(F)(F)C(F)(F)C(F)(F)F`, for which, in assay [1], the AC50 was 79.6 µM (active). For the same molecule, the call in [2], in assay [3] and in [4] was inactive.

As to `O=C1OC(=O)C(F)(F)C1(F)F`, the molecule was classed as inactive in assay [1], in [2], in assay [3] and in assay [4].

As to `NC(C(F)(F)F)C(F)(F)F`, the outcome in [1], in [2], in assay [3] and in [4] was inactive.

As to `CC(C)(c1ccc(Oc2ccc(N)cc2)cc1)c1ccc(Oc2ccc(N)cc2)cc1`, the call in assay [1] was inactive.

For the molecule `CN(CCO)S(=O)(=O)C(F)(F)C(F)(F)C(F)(F)C(F)(F)C(F)(F)C(F)(F)C(F)(F)C(F)(F)F`, the outcome in assay [1], in assay [2] and in assay [3] was inactive. The AC50 in assay [4] was 9.78 µM (active).

Consider `FCOC(C(F)(F)F)C(F)(F)F`, for which the molecule was called inactive in [1], in [2], in [3] and in assay [4].

`COC1=CC(=O)C[C@@H](C)[C@]12Oc1c(Cl)c(OC)cc(OC)c1C2=O`: the outcome in assay [1] was inactive.

Turning to `O=C(O)CCC(F)(F)C(F)(F)C(F)(F)C(F)(F)C(F)(F)F`, the values for the AC50 in [1] and in assay [4] were 10.7 µM (active) and 10 µM (active), respectively. Further, the call in [2] and in assay [3] was inactive.

In the case of `O=C(F)C(F)(F)C(F)(F)C(F)(F)C(=O)F`, the call in assay [1], in assay [2], in assay [3] and in [4] was inactive.

As for `FC(F)(F)N1C(F)(F)C(F)(F)OC(F)(F)C1(F)F`, the call in assay [1], in assay [2], in assay [3] and in assay [4] was inactive.
